PubChem BioAssay AID1159580 (chemical genetic matrix, 2015)
Values joined by “and” are separate entries in the source; they are usually repeats but may differ in a detail not shown here. Equal entries are not always repeated. Out of some 5,500 compounds screened, about 2,000 (36%) were called active. Roughly 18% stayed inconclusive and do not appear here. Rule as the data show it: active = normalized growth mostly below about 0.91 (no sharp cut-off); inconclusive = no clear call, values can overlap the other calls; inactive = mostly above about 0.92. The list shows a part of the results. More than one record can exist for a structure, and the calls need not agree.

Assay: chemical genetic growth profiling, strain panel (AID 1159580);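 also: tested at 20 µM; growth read once vehicle control cultures reached saturation at 30 °C; 1 = growth at the plate median or of vehicle wells; lower values mean less growth of the strain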
Conditions: S. cerevisiae deletion strains, growth OD

Measured: normalized growth

COc1ccc(-c2coc3cc(OC)ccc3c2=O)cc1
active: locus YBR229C, strain ROT2, stronger effect = lower value 0.908 | locus YDL101C, strain DUN1, stronger effect = lower value 0.891 | locus YDL185W, strain tfp1, stronger effect = lower value 0.896 | locus YDL192W, strain arf1, stronger effect = lower value 0.898 | locus YDR162C, strain NBP2, stronger effect = lower value 0.607 | locus YDR318W, strain mcm21, stronger effect = lower value 0.912 | locus YDR388W, stronger effect = lower value 0.92 | locus YDR502C, strain sam2, stronger effect = lower value 0.907 | locus YEL061C, strain CIN8, stronger effect = lower value 0.917 | locus YGL086W, strain mad1, stronger effect = lower value 0.906 | locus YGL248W, strain PDE1, stronger effect = lower value 0.876 | locus YGR078C, strain PAC10, stronger effect = lower value 0.811 | locus YGR135W, strain pre9, stronger effect = lower value 0.89 | locus YHR079C, strain IRE1 (second series), stronger effect = lower value 0.922 | locus YHR129C, strain ARP1, stronger effect = lower value 0.915 | locus YHR200W, strain rpn10, stronger effect = lower value 0.906 | locus YIL066C, strain RNR3, stronger effect = lower value 0.807 | locus YKL068W, stronger effect = lower value 0.93 | locus YKL085W, strain MDH1 (second series), stronger effect = lower value 0.928 | locus YKL085W, strain MDH1, stronger effect = lower value 0.928 | locus YKR001C, strain vps1, stronger effect = lower value 0.644 | locus YLR039C, strain RIC1, stronger effect = lower value 0.48 | locus YLR262C, strain YPT6, stronger effect = lower value 0.468 | locus YLR330W, strain CHS5, stronger effect = lower value 0.874 | locus YLR342W, strain FKS1 (second series), stronger effect = lower value 0.763 | locus YLR418C, strain cdc73, stronger effect = lower value 0.736 | locus YML124C, strain tub3, stronger effect = lower value 0.925 | locus YNL271C, strain bni1, stronger effect = lower value 0.918 | locus YNL298W, strain CLA4, stronger effect = lower value 0.906 | locus YNL307C, strain MCK1, stronger effect = lower value 0.543 | locus YOL147C, strain pex11, stronger effect = lower value 0.922 | locus YOR184W, strain ser1, stronger effect = lower value 0.783 | locus YPR163C, strain tif3, stronger effect = lower value 0.772
0.983 (inactive) and 0.669 (active): locus YJL095W, strain BCK1, stronger effect = lower value
inactive: locus YAL013W, strain DEP1, stronger effect = lower value 0.933 | locus YBR021W, strain FUR4, stronger effect = lower value 1.02 | locus YCL029C, strain bik1, stronger effect = lower value 0.929 | locus YDL035C, strain GPR1, stronger effect = lower value 0.905 | locus YDL074C, strain BRE1, stronger effect = lower value 0.839 | locus YDR101C, strain arx1, stronger effect = lower value 0.92 | locus YDR150W, strain NUM1, stronger effect = lower value 0.94 | locus YER110C, stronger effect = lower value 0.907 | locus YER155C, strain BEM2, stronger effect = lower value 1.01 | locus YER167W, strain BCK2, stronger effect = lower value 0.906 | locus YGL078C, strain dbp3, stronger effect = lower value 0.936 | locus YGR252W, strain gcn5, stronger effect = lower value 0.851 | locus YHR079C, strain IRE1, stronger effect = lower value 0.976 | locus YHR094C, strain hxt1, stronger effect = lower value 0.949 | locus YIL073C, strain SPO22, stronger effect = lower value 0.783 | locus YIL125W, strain kgd1, stronger effect = lower value 0.941 | locus YIR030C, strain dcg1, stronger effect = lower value 0.931 | locus YJL134W, strain LCB3, stronger effect = lower value 0.941 | locus YJL168C, strain set2, stronger effect = lower value 0.936 | locus YJL187C, strain SWE1 (second series), stronger effect = lower value 0.891 | locus YJR043C, strain POL32, stronger effect = lower value 0.885 | locus YJR066W, strain TOR1, stronger effect = lower value 0.9 | locus YJR075W, strain HOC1, stronger effect = lower value 0.913 | locus YKL009W, strain mrt4, stronger effect = lower value 0.92 | locus YKL190W, strain CNB1, stronger effect = lower value 0.933 | locus YLR058C, strain SHM2, stronger effect = lower value 0.906 | locus YLR102C, strain apc9, stronger effect = lower value 0.941 | locus YLR113W, strain HOG1, stronger effect = lower value 0.984 | locus YLR268W, strain sec22, stronger effect = lower value 0.919 | locus YLR371W, strain rom2, stronger effect = lower value 0.933 | locus YML016C, strain PPZ1, stronger effect = lower value 0.922 | locus YML032C, strain rad52, stronger effect = lower value 0.942 | locus YMR078C, strain ctf18, stronger effect = lower value 0.929 | locus YMR223W, strain ubp8, stronger effect = lower value 0.911 | locus YMR263W, strain SAP30, stronger effect = lower value 0.898 | locus YMR307W, strain GAS1, stronger effect = lower value 0.658 | locus YNL067W, strain RPL9B, stronger effect = lower value 0.886 | locus YNL183C, strain NPR1, stronger effect = lower value 0.921 | locus YNL233W, strain BNI4, stronger effect = lower value 0.888 | locus YNL250W, strain rad50, stronger effect = lower value 0.943 | locus YNL322C, strain KRE1, stronger effect = lower value 0.936 | locus YNR052C, strain pop2, stronger effect = lower value 0.928 | locus YOL006C, strain TOP1, stronger effect = lower value 0.589 | locus YOL012C, strain htz1 0.966 | locus YOR061W, strain CKA2, stronger effect = lower value 0.899 | locus YOR069W, strain VPS5, stronger effect = lower value 0.937 | locus YOR136W, strain idh2, stronger effect = lower value 0.971 | locus YOR144C, strain elg1, stronger effect = lower value 0.937 | locus YOR231W, strain MKK1, stronger effect = lower value 0.982 | locus YOR316C, strain cot1, stronger effect = lower value 0.928 | locus YPL055C, strain LGE1, stronger effect = lower value 0.836 | locus YPL256C, strain CLN2, stronger effect = lower value 0.968 | locus YPR119W, strain clb2, stronger effect = lower value 0.947 | locus YPR141C, strain kar3, stronger effect = lower value 0.921 | locus YPR167C, strain met16, stronger effect = lower value 0.943 | strain wtn01, stronger effect = lower value 0.91
0.973 (inactive) and 0.882 (active): locus YHR030C, strain SLT2, stronger effect = lower value
